# According to PubChem BioAssay (Tox21):
# Inconclusive results are not listed. Unmarked numbers belong to inactive results. The source made the active and inactive calls. The call rests on the fitted dose curve.
# Tested on: not listed separately
# Test: qHTS assay to identify small molecule antagonists of the estrogen receptor alpha (ER-alpha) signaling pathway - cell viability counter screen (AID 743074);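 further: HEK293 cells carrying ER-alpha-UAS-bla reporter stimulated with 17beta-estradiol; nearly all actives have a fitted effect of over 45% in size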
# Conditions: ERalpha-bla HEK293 viability, CellTiter-Glo luminescence, 18 h; series mostly up to 69.4 µM; activity, negative = cytotoxicity: at the top concentration
# On the % scale 0 is the no-effect control and ±100 the full control effect.
SMILES,"activity, negative = cytotoxicity",outcome
COc1ccc(CCN(C)CCCC(C#N)(c2cc(OC)c(OC)c(OC)c2)C(C)C)cc1OC (stereo not given),17.9%,
O=c1cc(CO)occ1O,4.15%,
NS(=O)(=O)c1cc(C(=O)O)cc(N2CCCC2)c1Oc1ccccc1,17.3% [at 32.6 µM],
CCOC(C)(C)C,-16.1% [at 79.1 µM],
C=CCCCCCCCCC=O,17.4%,
NC(=O)c1cn(Cc2c(F)cccc2F)nn1,2.41%,
O=C(O)CCCl,7.57% [at 79.1 µM],
NC(CSCC(=O)O)C(=O)O (stereo not given),19.7%,
COC(=O)CCSCCC(=O)OC,0.147%,
Cc1[nH]c(=O)c(C#N)cc1-c1ccc2nccn2c1,-10.5%,
Cc1ccc(=O)n(-c2ccccc2)c1,-12.8%,
COC(=O)c1c(Cl)c(Cl)c(C(=O)OC)c(Cl)c1Cl,1.4%,
COC(=O)NN,-3.6% [at 79.1 µM],
CC(C)(O)C#CC(C)(C)O,23% [at 79.1 µM],
OCCCC1CCCCC1,-7.12%,
N[C@H](C(=O)O)c1ccc(O)cc1,15.2%,
COc1ccc2c(c1)c(CC(=O)OCC(=O)O)c(C)n2C(=O)c1ccc(Cl)cc1,-5.15%,
CCO/C([O-])=N/c1c[n+](N2CCOCC2)no1,12.7% [at 32.6 µM],
CCCCCCCCS(=O)(=O)Cl,-12.5% [at 79.1 µM],
COC(=O)[C@@H](N)Cc1ccc(O)c(O)c1,3.57%,
O=S(O)CO,,inactive
ClC(Cl)(Br)Br,6.62%,
CC(C)NCC(O)c1ccc(NS(C)(=O)=O)cc1 (stereo not given),,inactive
COC(=O)C1=C(C)NC(C)=C(C(=O)OC)C1c1ccccc1[N+](=O)[O-],,inactive
CCCCNC(=O)NCCCC,-9.36%,
CCCCOCCOCCOCc1cc2c(cc1CCC)OCO2,6.44%,
CC(C)(CC(=O)O)C(=O)O,-3.66%,
CN1CCC(=C2c3ccccc3CC(=O)c3sccc32)CC1,-5.23%,

# Biological target: Estrogen receptor (Homo sapiens) (UniProt P03372)
# Sequence (P03372 whole entry, looked up): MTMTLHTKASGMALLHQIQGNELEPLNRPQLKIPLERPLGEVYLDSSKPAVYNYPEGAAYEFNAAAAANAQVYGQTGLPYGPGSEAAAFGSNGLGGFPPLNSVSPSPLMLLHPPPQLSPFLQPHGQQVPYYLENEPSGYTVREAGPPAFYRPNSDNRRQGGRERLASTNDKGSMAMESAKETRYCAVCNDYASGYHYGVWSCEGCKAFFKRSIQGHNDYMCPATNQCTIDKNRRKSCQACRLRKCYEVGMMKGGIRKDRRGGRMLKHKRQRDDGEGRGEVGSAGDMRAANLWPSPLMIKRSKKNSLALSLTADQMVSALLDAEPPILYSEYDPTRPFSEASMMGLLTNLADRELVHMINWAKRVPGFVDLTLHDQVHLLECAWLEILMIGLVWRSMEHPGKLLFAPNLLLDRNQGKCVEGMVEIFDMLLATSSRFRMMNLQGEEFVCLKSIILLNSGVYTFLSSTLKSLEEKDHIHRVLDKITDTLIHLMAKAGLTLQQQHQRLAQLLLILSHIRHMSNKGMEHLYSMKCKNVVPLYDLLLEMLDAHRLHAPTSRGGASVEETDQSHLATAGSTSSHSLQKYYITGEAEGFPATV
# Test: qHTS assay to identify small molecule agonists of the estrogen receptor alpha (ER-alpha) signaling pathway (AID 743075);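 further: HEK293 GripTite cells with ER-alpha and UAS-driven beta-lactamase reporter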
# Conditions: HEK293 ER-alpha-UAS-bla, beta-lactamase FRET ratio, 18 h; series mostly up to 70.1 µM; activation: at the top concentration
SMILES,Potency,activation
O=c1cc(CO)occ1O,inactive,
NS(=O)(=O)c1cc(C(=O)O)cc(N2CCCC2)c1Oc1ccccc1,,-1.43% [at 32.9 µM]
CCOC(C)(C)C,,-1.3% [at 79.1 µM]
C=CCCCCCCCCC=O,,-3.6%
O=C(O)CCCl,,-1.33% [at 79.1 µM]
NC(CSCC(=O)O)C(=O)O (stereo not given),,-1.21%
CC(=O)c1ccccc1O,,-1.7%
Cc1ccc(=O)n(-c2ccccc2)c1,,-1.17%
COC(=O)c1c(Cl)c(Cl)c(C(=O)OC)c(Cl)c1Cl,inactive,
COC(=O)NN,,-1.13% [at 79.1 µM]
CC(C)(O)C#CC(C)(C)O,,-0.953% [at 79.1 µM]
OCCCC1CCCCC1,,-2.4%
CC1=CC(C)C(C=O)CC1 (stereo not given),,-1.12%
N[C@H](C(=O)O)c1ccc(O)cc1,,-0.468%
CCO/C([O-])=N/c1c[n+](N2CCOCC2)no1,,-0.538% [at 32.9 µM]
O=S(O)CO,inactive,
ClC(Cl)(Br)Br,,-0.977%
COC(=O)C1=C(C)NC(C)=C(C(=O)OC)C1c1ccccc1[N+](=O)[O-],,-1.08%
CCCCNC(=O)NCCCC,,-1.35%
N#Cc1ccc(C2CCCc3cncn32)cc1 (stereo not given),,-1.79% [at 32.9 µM]
CC(C)(CC(=O)O)C(=O)O,,-2.2%
CN1CCC(=C2c3ccccc3CC(=O)c3sccc32)CC1,,-1.22%
